Measured values published in PubChem BioAssay (Tox21).
Results filed as inconclusive are left out. Entries that show only a call come without a potency. Unmarked numbers belong to inactive results. Calls of active or inactive are those of the source. Unless noted, calls follow the shape of the full dose curve.

Columns and labels:
[1] = qHTS assay to identify small molecule antagonists of the vitamin D receptor (VDR) signaling pathway - cell viability counter screen (AID 743225; active = well fitted curve in the direction sought with a large enough effect in the repeat runs; an effect the other way counts as inactive or inconclusive; also: nearly all actives have a fitted effect of over 50% in size)
Summary of the method: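 Cytotoxicity toward the VDR-bla HEK 293T line was scored by ATP-based CellTiter-Glo luminescence, read in the wells already used for the beta-lactamase readout after 16 h compound treatment under 3 nM 1-alpha,25-dihydroxyvitamin D3 stimulation.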

[2] = qHTS assay to identify small molecule agonists of the NFkB signaling pathway - cell viability counter screen (AID 1159515); also: series mostly up to about 61 µM; nearly all actives have a fitted effect of over 55% in size
Summary of the method: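 Multiplexed viability readout: after the 5 hr compound exposure and 1.5 hr FRET substrate step, CellTiter-Glo reagent went into the same NFkB-bla ME-180 wells; ATP luminescence was measured after 30 min at room temperature.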

[3] = qHTS assay to identify small molecule agonists of the endoplasmic reticulum stress response signaling pathway (AID 1159516; active = well fitted activation curve with a large enough effect in the signal ratio in the repeat runs, not every such curve was filed as active; the % refers to the signal ratio)
Summary of the method: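 Tox21 10K library screened in quantitative HTS format on ESRE-bla HeLa cells, a beta-lactamase reporter under ER stress response element control; 5 hr treatment, FRET read.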

[4] = qHTS assay to identify small molecule agonists of the endoplasmic reticulum stress response signaling pathway - cell viability counter screen (AID 1159517); also: series mostly up to about 61 µM; nearly all actives have a fitted effect of over 50% in size
Summary of the method: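 Cells, HeLa ESRE-bla; density, 1,500/well; dosing, 5 hr at 37 C, 5% CO2; readout, CellTiter-Glo luminescence after 30 min RT.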

[5] = qHTS assay to identify small molecule antagonists of the retinoid-related orphan receptor gamma (ROR-gamma) signaling pathway - cell viability counter screen (AID 1159520; active = well fitted curve in the direction sought with a large enough effect in the repeat runs; an effect the other way counts as inactive or inconclusive; also: nearly all actives have a fitted effect of over 50% in size; also: potency is read from the fitted curve at half-maximal effect)
Summary of the method: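 Cytotoxicity was read from cellular ATP (CellTiter-Glo luminescence) after 16 hr at 37 C with 1 uM doxycycline induction. The inducer was added 2 hr after compound transfer to Tet-on ROR gamma CHO cells.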

[6] = molecular target: Nuclear receptor ROR-gamma (Homo sapiens) (UniProt P51449); experiment: qHTS assay to identify small molecule antagonists of the retinoid-related orphan receptor gamma (ROR-gamma) signaling pathway (AID 1159521; active = well fitted curve in the direction sought with a large enough effect in the repeat runs; an effect the other way counts as inactive or inconclusive; also: nearly all actives have a fitted effect of over 50% in size; also: potency is read from the fitted curve at half-maximal effect)
Summary of the method: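 Readout: ONE-Glo luciferase luminescence, 30 min at room temperature. System: Tet-on RORγ CHO, RORE-LUC. Sequence: compound 2 h, doxycycline 1 uM final, 16 h at 37 C.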

[7] = qHTS assay to identify small molecule agonists of the AP-1 signaling pathway - cell viability counter screen (AID 1159525); also: nearly all actives have a fitted effect of over 55% in size
Summary of the method: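 Luminescent ATP readout (Cell Titer Glo, 30 min RT), normalised to DMSO and tetra n-octyl ammonium bromide controls. Cells were ME-180 AP-1-bla in 0.5% dialyzed FBS Opti-MEM, with a 5 h, 37 °C compound exposure.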

[8] = qHTS assay to identify small molecule agonists of the vitamin D receptor (VDR) signaling pathway - cell viability counter screen (AID 743224; active = well fitted curve in the direction sought with a large enough effect in the repeat runs; an effect the other way counts as inactive or inconclusive)
Summary of the method: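 Viability is measured in the same wells as the VDR-bla reporter assay: after 16 h compound treatment and 2 h substrate loading, CellTiter-Glo is added and luminescence read 30 min later.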

[9] = qHTS assay to identify small molecule agonists of the AP-1 signaling pathway (AID 1159526); also: potency is read from the fitted curve at half-maximal effect
[10] = molecular target: Retinoic acid receptor RXR-alpha (Homo sapiens) (UniProt P19793); experiment: qHTS assay to identify small molecule agonists of the RXR signaling pathway (AID 1159527); also: nearly all actives have a fitted effect of over 35% in size
Sequence of Retinoic acid receptor RXR-alpha (Homo sapiens) (P19793 whole entry, looked up): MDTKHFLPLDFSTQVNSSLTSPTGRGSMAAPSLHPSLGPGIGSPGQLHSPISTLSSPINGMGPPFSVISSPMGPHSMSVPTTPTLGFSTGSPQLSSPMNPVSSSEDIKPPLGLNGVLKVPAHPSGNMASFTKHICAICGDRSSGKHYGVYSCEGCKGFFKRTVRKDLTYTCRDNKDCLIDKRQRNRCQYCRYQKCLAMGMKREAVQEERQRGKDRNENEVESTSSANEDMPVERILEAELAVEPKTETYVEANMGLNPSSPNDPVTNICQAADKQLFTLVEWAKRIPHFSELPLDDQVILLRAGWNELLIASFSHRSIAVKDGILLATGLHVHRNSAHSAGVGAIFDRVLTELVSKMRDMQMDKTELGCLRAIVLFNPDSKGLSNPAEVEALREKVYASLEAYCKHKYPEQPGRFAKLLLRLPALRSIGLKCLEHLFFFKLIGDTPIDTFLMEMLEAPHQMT
Summary of the method: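 Reporter activation is measured as beta-lactamase activity via FRET substrate cleavage (emission 460/530 nm) in HEK 293T cells expressing an RXR-alpha-driven bla construct, following 16 hr compound exposure at 37 C.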

Row | Structure (SMILES) | Potency [1] | Potency [2] | Potency [3] | Potency [4] | Potency [5] | Potency [6] | Potency [7] | Potency [8] | Potency [9] | Potency [10]
1 | CN(C)CCOC(c1ccccc1)c1ccc(Br)cc1 (stereo not drawn) | inactive | inactive | inactive | inactive | inactive | inactive | inactive | – | – | –
2 | CCOC(=O)NCCOc1ccc(Oc2ccccc2)cc1 | inactive | inactive | inactive | inactive | inactive | 43.3 µM (active) | inactive | inactive | – | –
3 | CC(C)Nc1ccc(NC(C)C)c2c1C(=O)c1ccccc1C2=O | inactive | inactive | inactive | inactive | 28.4 µM (active) | 25.3 µM (active) | inactive | inactive | – | –
4 | O=C(OCCc1ccccc1)c1ccccc1 | inactive | inactive | inactive | inactive | inactive | inactive | – | inactive | – | –
5 | C#CCN(C)CCCOc1ccc(Cl)cc1Cl | inactive | inactive | inactive | inactive | inactive | inactive | – | inactive | inactive | inactive
6 | CCCCCCCCCCCC(=O)OC[C@@H](O)[C@H]1OC[C@H](OCCO)[C@H]1OCCO | – | inactive | inactive | inactive | inactive | – | inactive | – | inactive | inactive
7 | C[C@H](CCC(=O)O)[C@H]1CC[C@H]2[C@@H]3CC[C@@H]4C[C@H](O)CC[C@]4(C)[C@H]3C[C@H](O)[C@]12C | – | inactive | inactive | inactive | inactive | – | inactive | – | – | –
8 | COCCCN1CCC(NC(=O)c2cc(Cl)c(N)c3c2OCC3)CC1 | inactive | inactive | inactive | inactive | inactive | – | inactive | inactive | inactive | inactive
9 | C=C(C)C(=O)OCCO | inactive | inactive | inactive | inactive | inactive | – | inactive | inactive | inactive | inactive
10 | Nc1ccc(N)c2c1C(=O)c1ccccc1C2=O | inactive | inactive | inactive | inactive | 21.7 µM (active) | – | inactive | inactive | inactive | inactive
11 | N=c1ccn2c(n1)O[C@H]1[C@H](O)[C@@H](CO)O[C@H]12 | – | inactive | inactive | inactive | inactive | – | inactive | inactive | inactive | inactive
12 | Cc1ccc(C(=O)Oc2ccc(C(O)CNC(C)(C)C)cc2OC(=O)c2ccc(C)cc2)cc1 (stereo not drawn) | – | inactive | inactive | inactive | 26.6 µM (active) | – | inactive | – | – | –
13 | CC(=O)c1ccc2c(c1)N(CCCN1CCC(CCO)CC1)c1ccccc1S2 | – | inactive | inactive | inactive | inactive | – | inactive | – | – | –
14 | CCn1cc(C(=O)O)c(=O)c2cnc(N3CCNCC3)nc21 | inactive | inactive | inactive | inactive | inactive | – | inactive | inactive | inactive | inactive
15 | CC(C)O.CC(C)O.CCOC(=O)/C=C(\C)O.CCOC(=O)/C=C(\C)O.[Ti] | inactive | inactive | inactive | inactive | inactive | – | inactive | inactive | inactive | inactive
16 | OC(CN1CCC(Cc2ccc(F)cc2)CC1)c1ccc(Cl)cc1 (stereo not drawn) | – | inactive | inactive | inactive | inactive | – | inactive | – | – | –
17 | CNCCCCOc1ccccc1Cc1ccccc1 | – | inactive | inactive | inactive | inactive | – | inactive | – | – | –
18 | CCCCCCCCO[C@@H]1O[C@H](CO)[C@@H](O)[C@H](O)[C@H]1O | inactive | inactive | inactive | inactive | inactive | – | inactive | inactive | inactive | inactive
19 | O=C1CCC(=O)O1 | inactive | inactive | inactive | inactive | inactive | – | inactive | inactive | inactive | inactive
20 | O=C(O)C(S)C(S)C(=O)O (stereo not drawn) | inactive | inactive | inactive | inactive | inactive | – | inactive | inactive | inactive | inactive
21 | O=C(Cl)c1cc(C(=O)Cl)cc(C(=O)Cl)c1 | – | inactive | inactive | inactive | 61.1 µM (active) | – | inactive | – | inactive | inactive
22 | CNC(=O)CN(CCN(CCN(CC(=O)[O-])CC(=O)NC)CC(=O)[O-])CC(=O)[O-].O.[Gd+3] | inactive | inactive | inactive | inactive | inactive | – | inactive | inactive | inactive | inactive
23 | C=C(C)C(=O)OCCOCC | inactive | inactive | inactive | inactive | inactive | – | inactive | inactive | 49.2 µM (active) | inactive
24 | Cc1ncc(CO)c(C=O)c1O | inactive | inactive | inactive | inactive | inactive | – | inactive | inactive | inactive | inactive
25 | O=C(O)c1ccccc1Cl | inactive | inactive | inactive | inactive | inactive | – | inactive | inactive | inactive | inactive
26 | CCCCCCCC/C=C\CCCCCCCC(=O)OCC | inactive | inactive | inactive | inactive | inactive | – | inactive | inactive | inactive | inactive
27 | C/C=C/C=C/CO | inactive | inactive | inactive | inactive | inactive | – | inactive | inactive | inactive | inactive
28 | C/C=C(/C(=C/C)c1ccc(OC(C)=O)cc1)c1ccc(OC(C)=O)cc1 | inactive | inactive | inactive | inactive | inactive | inactive | – | – | – | –
